BoNT F protease – inhibitors of Botulinum neurotoxin F light chain protease; inhibition, % at 10 µM; 360,000 tested, 0.22% active; AID 588497; Multiplex microsphere protease cleavage assay, flow cytometry; in the data active means inhibition above about 35%, passing the limit was not always enough; inconclusive means no clear call, values can overlap the other calls; further: plate controls were buffer without enzyme for full effect and enzyme alone for no effect
VHR inh abs – inhibitors of human VHR1 phosphatase (DUSP3); inhibition, % at 13.3 µM; recombinant VHR phosphatase, pNPP absorbance; 290,000 tested, 0.52% active; P51452; in the data active means inhibition above about 50%
Target sequence (P51452 whole entry, looked up): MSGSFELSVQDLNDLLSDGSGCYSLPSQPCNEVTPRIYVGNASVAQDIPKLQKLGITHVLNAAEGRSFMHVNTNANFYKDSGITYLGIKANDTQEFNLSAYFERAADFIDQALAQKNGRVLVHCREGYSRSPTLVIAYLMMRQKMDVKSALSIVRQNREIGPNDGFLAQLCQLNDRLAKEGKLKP
Autofluor counter – compound fluorescence in toxin protease inhibitor counterscreen; compound autofluorescence counterscreen, microsphere flow cytometry; stronger effect = higher value; fluorescence intensity (no concentration beside the values); 360,000 tested, 3.1% active; in the data active means fluorescence intensity above about 16000; inconclusive means no clear call, values can overlap the other calls
MazF activator – increases E. coli MazEF RNase cleavage of RNA | P0AE70 | FAM/BHQ RNA-DNA oligo cleavage fluorescence, 5 h | activation, % at 20 µM | 350,000 tested, 0.32% active | AID 504720; in the data active means activation above about 50%
Target sequence (P0AE70 whole entry, looked up): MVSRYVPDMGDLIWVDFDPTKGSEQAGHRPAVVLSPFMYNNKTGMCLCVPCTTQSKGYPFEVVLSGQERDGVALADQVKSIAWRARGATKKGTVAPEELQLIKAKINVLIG
Anthrax LF inh2 – blocks Bacillus anthracis lethal factor protease. P15917. multiplex microsphere protease cleavage assay, LF. inhibition, % at 10 µM. 360,000 tested, 0.12% active. AID 588501; further: plate controls were buffer without enzyme for full effect and enzyme alone for no effect
BoNT A protease – blocks Botulinum neurotoxin A light chain protease. multiplex microsphere protease substrate cleavage, flow cytometry. inhibition, % at 10 µM. 360,000 tested, 0.17% active; further: plate controls were buffer without enzyme for full effect and enzyme alone for no effect
Numbers without * were called inactive; ? = inconclusive; . = not tested or not shown. Rows were chosen to be rich in hits. Some 4% of all compounds tested hit in one or more screens of this group. Unless noted, no stated cut-off is given here; in the data, active means inhibition above about 30%; inconclusive means no clear call, values can overlap the other calls; inactive means below that.

SMILES	BoNT F protease	VHR inh abs	Autofluor counter	MazF activator	Anthrax LF inh2	BoNT A protease
CCOC(=O)N1CCN(CCC(=O)Nc2cc(C)ccc2C)CC1	9	-9	3437	0	-14	2
COc1ccccc1NC(=O)COC(=O)c1ccccn1	-3	35	3925	5	-6	-2
C/C(=N/NS(=O)(=O)c1cccc([N+](=O)[O-])c1)c1c[nH]c2ccccc12	1	14	5620	56*	-4	0
CC1Oc2ccccc2N(CC(=O)c2cccc(Cl)c2)C1=O (stereo not drawn)	13	40	19669*	-4	-12	12
COC(=O)C1CCN(C(=O)c2ccc(NC(C)=O)cc2)CC1	-4	-27	22006*	11	-1	-3
CCCCOC(=O)Nc1ccc2c(C)cc(=O)oc2c1	-2	13	10206	2	6	-1
COc1ccccc1Nc1ncnc2ccc(C)cc12	2	21	2933	6	2	0
Cc1ccc(S(=O)c2ccc([N+](=O)[O-])c3nonc23)cc1 (stereo not drawn)	0	.	2848	375*	4	4
CCN1CCc2c(sc(NC(=S)NC(=O)c3ccc(Cl)cc3)c2C(N)=O)C1	?	37	16287*	11	1	-14
O=c1cc(O)n(-c2ccccc2)c(=S)[nH]1	?	13	2651	-1	6	1
COc1cccc(-c2nnn(CC(=O)NC3CCCC3)n2)c1OC	0	-10	16511*	3	-5	-1
COc1cccc(-c2nc(CS(=O)CC(=O)NCCCOC(C)C)c(C)o2)c1 (stereo not drawn)	5	3	21012*	5	-1	2
Brc1ccc(-c2nc(-c3ccccc3)no2)o1	2	3	22544*	-8	-1	2
COc1ccc(/C=C/C(=O)c2cc(F)ccc2OC(=O)c2ccccc2OC)cc1OC	0	25	4232	0	0	2
Cc1ccc(C2C(=O)N(C3CCCC3)CC(=O)N2CC2COc3ccccc3O2)cc1 (stereo not drawn)	9	19	19758*	-4	-6	9
Cc1cccc(NC(=O)CSc2nnc([C@H](C)NC(=O)OC(C)(C)C)o2)c1C	5	17	4970	12	0	1
O=c1c2ccccc2nc2c3ccccc3c(NCc3ccccn3)nn12	-2	57*	2233	12	-1	2
Nn1c(SCC(=O)Nc2ccc3c(c2)OCO3)nnc1-c1ccccc1	57*	-7	3160	-3	-36	45*
CCCNS(=O)(=O)c1ccc(CCC(=O)N2CCN(c3ccc(F)cc3)CC2)cc1	1	-14	2432	6	-2	0
Cc1nn(CCC#N)c2nc(-c3ccccc3)cc(C(F)(F)F)c12	1	-24	2518	-9	0	-1
Cc1cccc(NC(=O)CSc2nc(N)cc(N)n2)c1	?	-5	2574	1	-4	0
COc1cc2[nH]c(=O)n(Cc3ccc(C(=O)NC4CCCC4)cc3)c(=O)c2cc1OC	11	20	3343	88*	0	0
CCC(C)(C)NC(=O)c1sccc1Oc1ccc(F)cc1[N+](=O)[O-]	-1	51*	4277	7	1	0
Cc1cc(OCCOCCNCc2ccccc2)ccc1C(C)C	-3	10	4005	15	-11	-2
Cc1cc2cc(CN(CCCN3CCOCC3)C(=O)NC3CCCCC3)c(=O)[nH]c2cc1C	-2	10	23619*	-1	-2	-1
SMILES	BoNT F protease	VHR inh abs	Autofluor counter	MazF activator	Anthrax LF inh2	BoNT A protease
Cn1c(NCCCN2CCOCC2)nc2c1c(=O)n(Cc1ccc(Cl)cc1Cl)c(=O)n2C	0	24	21423*	10	-8	2
CN(CC(=O)Nc1ccccc1C(=O)N1CCCC1)S(=O)(=O)c1ccc(Br)cc1	-3	35	24180*	-3	0	-2
CN1C(=O)CC(NNC(=O)c2ccccc2)C1=O (stereo not drawn)	-8	7	3433	2	-4	0
CN1CC[n+]2cnc3ccccc3c21	6	32	18857*	-5	-12	?
O=S(=O)(CC(CN1CCCC1)N1CCCC1)c1ccc2ccccc2c1 (stereo not drawn)	7	35	26003*	3	-4	3
Cc1onc(-c2ccccc2)c1C(=O)Nc1nc(-c2cc(F)ccc2F)cs1	-1	3	20225*	-9	-3	0
CCCOC(=O)CSC1=C(C#N)C(c2ccccc2Cl)CC(=O)N1 (stereo not drawn)	-8	50*	6274	8	-5	-1
COc1ccc(N2C(=O)c3ccccc3NC23CCCCC3)cc1	7	6	7732	-7	1	0
CCCCC(=O)Nc1ccc(NC(=O)c2ccc3c(c2)OCO3)cc1OC	2	13	22707*	6	-4	2
Cc1cc(/C=C2/C(=O)N(C)C(=S)N2C)c(C)n1C1CC1	-11	17	2602	17	-3	5
CCNc1nc(N)nc(Oc2ccc(OCc3ccccc3)nn2)n1	-6	25	8311	-2	-3	-1
O=C(CSc1ncnc2c1oc1ccccc12)Nc1cccc(F)c1	0	24	4331	18	-6	-1
CC(=O)Oc1ccc(C(=O)O)c(OC(C)=O)c1	4	16	2182	5	14	2
COc1cc(O)c(C(CCN2CCCC2)c2ccc(N(C)C)cc2)c(OC)c1 (stereo not drawn)	-6	0	5236	8	-11	-1
CCOCCCNC(=S)Nc1cc(OCC)c(NC(=O)c2ccco2)cc1OCC	-8	22	3579	4	0	-1
COC(=O)c1[nH]c2cccc(OC)c2c1NC(=O)CCN1CCC(C)CC1	-2	-10	2658	9	-11	0
Cc1c(-c2cccs2)[n+](=O)c2c(n1[O-])CCCC2	11	4	20042*	4	-22	4
Cc1ccc(C(=O)NC(=S)NCC2CCCO2)cc1Br (stereo not drawn)	-1	15	2303	-6	0	0
COC(=O)c1c(NC(=O)c2ccccc2C(=O)O)sc2c1CCC2	-13	0	4195	-1	5	-2
FC(F)(F)c1cccc(Oc2ccc3c(C(F)(F)F)cc(C(F)(F)F)nc3n2)c1	1	27	21842*	8	-2	?
Cc1nn(-c2ccccc2)c2c1C(c1ccc3c(c1)OCO3)SCC(=O)N2 (stereo not drawn)	-6	-4	12596	7	-2	0
Cc1ccc(C2CC(C(F)(F)F)n3nc(C(=O)NCc4ccco4)cc3N2)cc1 (stereo not drawn)	-6	14	24280*	-5	-2	?

Screens deposited in PubChem by several laboratories.
